# PubChem BioAssay AID1159580 (chemical genetic matrix, 2015)
# Values joined by “and” are separate entries in the source; they are usually repeats but may differ in a detail not shown here. Equal values may be shown once. Hit rate of the full screen: of about 5,500 compounds, about 2,000 (36%) were called active. About 18% were inconclusive and are not listed. The list shows a part of the results. A number with no mark means an inactive call. No stated cut-off is given here; in the data, active means normalized growth mostly below about 0.91 (no sharp cut-off); inconclusive means no clear call, values can overlap the other calls; inactive means mostly above about 0.92.
# Experiment: chemical genetic growth profiling, strain panel (AID 1159580);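 further: tested at 20 µM; growth read once vehicle control cultures reached saturation at 30 °C; 1 = growth at the plate median or of vehicle wells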
# Details: S. cerevisiae deletion strains, growth OD
smiles,measurement,setting,value
C#CCCCCCCCCCCCC(O)CC(O)COC(C)=O (stereo unspecified),normalized growth,"locus YAL013W, strain DEP1, stronger effect = lower value",0.98
same,normalized growth,"locus YAL021C, strain ccr4, stronger effect = lower value",0.766 (active)
same,normalized growth,"locus YAL026C, strain drs2, stronger effect = lower value",0.906 (active)
same,normalized growth,"locus YAL030W, strain snc1, stronger effect = lower value",0.526 (active)
same,normalized growth,"locus YBL061C, strain skt5, stronger effect = lower value",0.841 (active)
same,normalized growth,"locus YBR009C, strain hhf1, stronger effect = lower value",0.263 (active)
same,normalized growth,"locus YBR021W, strain FUR4, stronger effect = lower value",0.925
same,normalized growth,"locus YBR023C, strain chs3, stronger effect = lower value",0.756 (active)
same,normalized growth,"locus YBR171W, strain sec66, stronger effect = lower value",0.962
same,normalized growth,"locus YBR229C, strain ROT2, stronger effect = lower value",0.982
same,normalized growth,"locus YBR231C, strain swc5, stronger effect = lower value",0.962
same,normalized growth,"locus YBR279W, strain paf1, stronger effect = lower value",0.87 (active)
same,normalized growth,"locus YCL011C, strain gbp2, stronger effect = lower value",0.32 (active)
same,normalized growth,"locus YCL016C, strain dcc1, stronger effect = lower value",0.805 (active)
same,normalized growth,"locus YCL029C, strain bik1, stronger effect = lower value",0.954
same,normalized growth,"locus YCL069W, strain vba3, stronger effect = lower value",0.852 (active)
same,normalized growth,"locus YCR088W, strain abp1, stronger effect = lower value",0.947
same,normalized growth,"locus YDL005C, strain med2, stronger effect = lower value",0.103 (active)
same,normalized growth,"locus YDL035C, strain GPR1, stronger effect = lower value",0.908
same,normalized growth,"locus YDL040C, strain nat1, stronger effect = lower value",0.973
same,normalized growth,"locus YDL074C, strain BRE1, stronger effect = lower value",0.857
same,normalized growth,"locus YDL101C, strain DUN1, stronger effect = lower value",0.975
same,normalized growth,"locus YDL134C, strain PPH21, stronger effect = lower value",0.972
same,normalized growth,"locus YDL185W, strain tfp1, stronger effect = lower value",0.963
same,normalized growth,"locus YDL192W, strain arf1, stronger effect = lower value",0.928
same,normalized growth,"locus YDR001C, strain nth1, stronger effect = lower value",0.999
same,normalized growth,"locus YDR069C, strain doa4, stronger effect = lower value",1.02
same,normalized growth,"locus YDR101C, strain arx1, stronger effect = lower value",0.916 (active)
same,normalized growth,"locus YDR137W, strain rgp1, stronger effect = lower value",0.63 (active)
same,normalized growth,"locus YDR150W, strain NUM1, stronger effect = lower value",0.992
same,normalized growth,"locus YDR159W, strain sac3, stronger effect = lower value",0.289 (active)
same,normalized growth,"locus YDR162C, strain NBP2, stronger effect = lower value",0.945
same,normalized growth,"locus YDR195W, strain ref2",0.482 (active)
same,normalized growth,"locus YDR297W, strain sur2, stronger effect = lower value",0.571 (active)
same,normalized growth,"locus YDR318W, strain mcm21, stronger effect = lower value",0.889 (active)
same,normalized growth,"locus YDR334W, strain swr1, stronger effect = lower value",1.04
same,normalized growth,"locus YDR335W, strain msn5, stronger effect = lower value",0.913 (active)
same,normalized growth,"locus YDR388W, stronger effect = lower value",0.967
same,normalized growth,"locus YDR392W, strain spt3, stronger effect = lower value",0.21 (active)
same,normalized growth,"locus YDR502C, strain sam2, stronger effect = lower value",0.923
same,normalized growth,"locus YEL003W, strain gim4, stronger effect = lower value",0.376 (active)
same,normalized growth,"locus YEL037C, strain rad23, stronger effect = lower value",0.997
same,normalized growth,"locus YEL061C, strain CIN8 (second series), stronger effect = lower value",0.872 (active)
same,normalized growth,"locus YEL061C, strain CIN8, stronger effect = lower value",0.989
same,normalized growth,"locus YER015W, strain faa2, stronger effect = lower value",0.714 (active)
same,normalized growth,"locus YER016W, strain bim1, stronger effect = lower value",0.861 (active)
same,normalized growth,"locus YER110C, stronger effect = lower value",0.965
same,normalized growth,"locus YER111C, strain swi4, stronger effect = lower value",0.927
same,normalized growth,"locus YER155C, strain BEM2 (second series), stronger effect = lower value",0.461 (active)
same,normalized growth,"locus YER155C, strain BEM2, stronger effect = lower value",0.988
same,normalized growth,"locus YER167W, strain BCK2, stronger effect = lower value",0.953
same,normalized growth,"locus YFR010W, strain ubp6, stronger effect = lower value",1.03
same,normalized growth,"locus YGL078C, strain dbp3, stronger effect = lower value",0.881 (active)
same,normalized growth,"locus YGL086W, strain mad1, stronger effect = lower value",0.91 (active)
same,normalized growth,"locus YGL167C, strain pmr1, stronger effect = lower value",0.939
same,normalized growth,"locus YGL173C, strain kem1, stronger effect = lower value",0.539 (active)
same,normalized growth,"locus YGL227W, strain vid30, stronger effect = lower value",0.72 (active)
same,normalized growth,"locus YGL240W, strain doc1, stronger effect = lower value",0.727 (active)
same,normalized growth,"locus YGL248W, strain PDE1, stronger effect = lower value",0.976
same,normalized growth,"locus YGL253W, strain hxk2, stronger effect = lower value",0.788 (active)
same,normalized growth,"locus YGR078C, strain PAC10, stronger effect = lower value",0.905
same,normalized growth,"locus YGR135W, strain pre9, stronger effect = lower value",0.918
same,normalized growth,"locus YGR229C, strain SMI1, stronger effect = lower value",0.954
same,normalized growth,"locus YGR252W, strain gcn5, stronger effect = lower value",0.831
same,normalized growth,"locus YHR013C, strain ard1, stronger effect = lower value",1.13
same,normalized growth,"locus YHR027C, strain rpn1, stronger effect = lower value",0.82 (active)
same,normalized growth,"locus YHR030C, strain SLT2, stronger effect = lower value",0.98 and 0.998
same,normalized growth,"locus YHR079C, strain IRE1 (second series), stronger effect = lower value",0.942
same,normalized growth,"locus YHR079C, strain IRE1, stronger effect = lower value",0.969
same,normalized growth,"locus YHR094C, strain hxt1, stronger effect = lower value",0.97
same,normalized growth,"locus YHR129C, strain ARP1, stronger effect = lower value",0.978
same,normalized growth,"locus YHR142W, strain chs7, stronger effect = lower value",0.624 (active)
same,normalized growth,"locus YHR200W, strain rpn10, stronger effect = lower value",0.945
same,normalized growth,"locus YIL066C, strain RNR3, stronger effect = lower value",0.885
same,normalized growth,"locus YIL073C, strain SPO22, stronger effect = lower value",0.917
same,normalized growth,"locus YIL125W, strain kgd1, stronger effect = lower value",0.965
same,normalized growth,"locus YIR030C, strain dcg1, stronger effect = lower value",0.962
same,normalized growth,"locus YJL092W, strain hpr5, stronger effect = lower value",0.963
same,normalized growth,"locus YJL095W, strain BCK1 (second series), stronger effect = lower value",0.216 (active)
same,normalized growth,"locus YJL095W, strain BCK1, stronger effect = lower value",0.935 and 1
same,normalized growth,"locus YJL115W, strain asf1, stronger effect = lower value",0.975
same,normalized growth,"locus YJL129C, strain trk1, stronger effect = lower value",0.213 (active)
same,normalized growth,"locus YJL134W, strain LCB3, stronger effect = lower value",0.997
same,normalized growth,"locus YJL154C, strain vps35, stronger effect = lower value",1.01
same,normalized growth,"locus YJL164C, strain tpk1, stronger effect = lower value",0.258 (active)
same,normalized growth,"locus YJL166W, strain qcr8, stronger effect = lower value",0.283 (active)
same,normalized growth,"locus YJL168C, strain set2, stronger effect = lower value",0.966
same,normalized growth,"locus YJL187C, strain SWE1 (second series), stronger effect = lower value",0.954
same,normalized growth,"locus YJR043C, strain POL32, stronger effect = lower value",0.897
same,normalized growth,"locus YJR066W, strain TOR1, stronger effect = lower value",0.957
same,normalized growth,"locus YJR075W, strain HOC1, stronger effect = lower value",0.947
